The list is not random: actives were taken first. Their share in the collection is about 27%.
CYP2C19 inhib: inhibitors of human CYP2C19; CYP2C19 Supersomes, luciferin-H EGE luminescence, 30 min; inhibition, % at 5 µM; 96,000 compounds, 21% hits; AID 778;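 active means CYP2C19 inhibition above a set limit at 5 µM in the primary screen, cut at about 50% in these data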;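 further: plate controls were negative control wells for no effect and 2.5 mM tranylcypromine positive control for full effect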
Target sequence (P33261 whole entry, looked up): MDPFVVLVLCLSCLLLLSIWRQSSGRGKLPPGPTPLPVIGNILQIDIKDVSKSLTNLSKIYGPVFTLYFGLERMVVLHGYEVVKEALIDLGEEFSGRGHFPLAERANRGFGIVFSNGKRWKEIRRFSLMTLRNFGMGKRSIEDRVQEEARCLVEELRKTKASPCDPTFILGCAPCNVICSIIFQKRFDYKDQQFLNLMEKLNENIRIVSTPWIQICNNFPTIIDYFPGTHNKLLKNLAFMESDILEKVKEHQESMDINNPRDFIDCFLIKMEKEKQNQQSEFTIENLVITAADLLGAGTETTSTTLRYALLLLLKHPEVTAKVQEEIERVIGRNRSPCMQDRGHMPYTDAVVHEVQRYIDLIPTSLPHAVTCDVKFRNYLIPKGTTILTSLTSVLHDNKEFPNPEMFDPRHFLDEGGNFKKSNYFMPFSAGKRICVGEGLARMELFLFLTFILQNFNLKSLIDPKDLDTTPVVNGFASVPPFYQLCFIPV
Cav3 T inh: inhibitors of human Cav3.2 T-type calcium channel; O95180; Cav3.2-expressing cells, Fluo-4 calcium fluorescence FDSS; hits give low values; B-score at 10 µM; 100,000 compounds, 4% hits; AID 449739;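 active means single-dose well whose peak fluorescence ratio is a statistical outlier from its plate by either plate-standardised score or position-corrected B-score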
Pyk2 oligo antag: Pyk2 (human) oligomerization antagonism; Q14289; Q293 cells, Pyk2 FERM NanoBiT luminescence; hits give low values; z-score (the deposit names both 25 µM and 10 µM); 99,000 compounds, 0.83% hits;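 active means Z-score of -3 or lower, scaled per plate to the spread of control and sample wells; inactive means z-score above -3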;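 further: negative z-score means lost luminescence so less FERM oligomerization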
CYP2C9 inh: human CYP2C9 inhibition | CYP2C9 Supersomes, luciferin-H conversion, luminescence | 96,000 compounds, 20% hits | inhibition, % at 5 µM | P11712;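 active means blocking of liver enzyme CYP2C9 beyond about 50% at 5 µM, limit read from the data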
CYP2C9 activ: activators of human CYP2C9 | P11712 | recombinant CYP2C9, luciferin-H conversion, luminescence; hits give high values; factor 1 = untreated enzyme, 0 = blocked | activation factor at 5 µM | 96,000 compounds, 1.4% hits | AID 1024;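 active means activation factor of 2 or more for CYP2C9 at a 5 µM dose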;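 further: 0 = sulfaphenazole-blocked wells and 1 = vehicle-only wells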
CYP2C19 activ: cytochrome P450 2C19 (human) activation; recombinant CYP2C19, luciferin-H EGE luminescence; hits give high values; 0 = fully inhibited enzyme, 1 = untreated enzyme; activation factor at 5 µM; 96,000 tested, under 10 active; P33261; AID 1025;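 active means activation factor of at least 2 at 5 µM in the primary screen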;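 further: 0 = wells with 2.5 mM tranylcypromine and 1 = vehicle-only wells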
* = called active by the depositor; · = no result given.

SMILES	CYP2C19 inhib	Cav3 T inh	Pyk2 oligo antag	CYP2C9 inh	CYP2C9 activ	CYP2C19 activ
CCOc1ccc2[nH]c(=O)c(C(c3nnnn3CC3CCCO3)N3CCc4ccccc4C3)cc2c1 (centres undefined)	50*	-1.8	0.83	68*	0.3	0.5
COc1ccc(CNC(=O)CN(c2cc(C)cc(C)c2)S(=O)(=O)c2c(C)noc2C)cc1	37	-0.16	·	23	0.8	0.6
Cc1nn(-c2ccccc2)c2sc(C(=O)OCC(=O)N3CCCCC3)cc12	-2	0.29	0.41	-5	1	1
CC(=O)Nc1cccc(-c2nnc(SCC(=O)n3c4c(c5ccccc53)CCCC4)n2C)c1	93*	-0.6	-0.48	-12	1.1	0.1
Cc1sc2nc(CN(Cc3cccs3)C(=O)NC3CCCCC3)[nH]c(=O)c2c1C	97*	-4.7	-1.3	96*	0	0
O=C(O)CC(c1ccccc1)c1ccccc1	-5	-1.2	0.46	52*	0.5	1.1
N=C1C=CC=C2C1=NC1(CCCCC1)N2O	18	0.27	-0.05	22	0.8	0.8
COc1cccc(NC(=O)CSc2nnc(C)s2)c1	26	0.89	0.18	15	0.8	0.7
CC(=O)Nc1cccc(C(=O)/C=C/c2ccco2)c1	47	-1.7	0.05	-126	2.3*	0.5
O=S(=O)(c1ccccc1)c1nc(-c2ccco2)oc1NCc1ccco1	47	-0.45	-0.33	29	0.7	0.5
COc1ccc(/C=N/n2c(SC)nnc2-c2ccccc2)c(OC)c1OC	79*	0.51	-2.1	67*	0.3	0.2
COc1cccc(C2/C(=C(\O)c3c(C)nc4c(C)cccn34)C(=O)C(=O)N2CCCN(C)C)c1 (centres undefined)	5	·	·	-6	1.1	0.9
CCOC(=O)Cn1c(CN(Cc2ccccc2)Cc2ccccc2)nc2c1c(=O)n(C)c(=O)n2C	83*	-4	-1.2	99*	0	0.2
CCCCCCN1C=CC(=C/C=C(\C#N)C(=O)OCC)C=C1	28	-3.3*	-1.7	60*	0.4	0.7
COc1ccc(NC(=O)C2CCN(c3nnnn3-c3ccccc3)CC2)cc1	8	0.061	0.28	20	0.8	0.9
CCOC(=O)c1c(NC(=O)CSc2nnc(CNc3ccc(Cl)cc3)o2)sc(C)c1C	·	-1.4	-0.36	·	·	·
NS(=O)(=O)c1ccc(CCNC(=O)CN2CCN(c3ccc(F)cc3)CC2)cc1	·	·	0.71	·	·	·
COc1cccc(C2=NOC(C(=O)NC3CCCCC3)C2)c1 (centres undefined)	10	0.11	-0.4	-190	2.9*	0.9
CCCCOc1ccc(C(=O)OC2CC(C)N(C)CC2C)cc1 (centres undefined)	11	-0.022	-0.12	2	1	0.9
O=C(COC(=O)C1=COCCO1)NCCCc1ccccc1	40	1.4	1.1	17	0.8	0.6
Cc1noc(/C=C/N(C)C)c1S(=O)(=O)N1CCCC(C(=O)NCc2ccc(F)cc2)C1 (centres undefined)	46	·	·	73*	0.3	0.5
c1ccc(-c2cc(CSc3nc4ccccc4[nH]3)on2)cc1	28	-3.2	-0.69	62*	0.4	0.7
Cc1nc(C)n(CC(O)COc2ccc3c(c2)CCC3)n1 (centres undefined)	44	-0.0068	0.55	0	1	0.6
Cn1c(SCc2ccccc2)nnc1-c1cnccn1	25	-0.17	-0.67	8	0.9	0.8
CSc1nc2ccc3nc(NC(=O)c4ccccc4)sc3c2s1	-10	-1.4	·	-7	1.1	1.1
SMILES	CYP2C19 inhib	Cav3 T inh	Pyk2 oligo antag	CYP2C9 inh	CYP2C9 activ	CYP2C19 activ
N#Cc1c(Sc2ncc(C(F)(F)F)cc2Cl)nsc1C/C=N\OCc1c(F)cccc1Cl	33	-0.48	-0.27	-83	1.8	0.7
COc1ccc(C(N)=O)cc1N	-4	0.098	-0.15	6	0.9	1
Cc1oc(C)c2c(=O)ccc3c(c12)OC(N)=C(C#N)C3c1ccc(F)cc1 (centres undefined)	50*	-3.3*	0.3	35	0.7	0.5
CCOC(=O)N1CCC(NC(=O)c2ccc(CS(=O)(=O)c3c(Cl)cccc3Cl)o2)CC1	-7	2.1	·	66*	0.3	1.1
O=C(CSc1ccc2nnc(-c3ccc(F)cc3)n2n1)N1CCOCC1	·	1.8	·	·	·	·
C=C(C)CSc1nc2c(cc1C#N)CCC2	80*	-0.94	0.08	45	0.6	0.2
Cc1cccc(OCCCC(=O)Nc2ccccc2C(F)(F)F)c1	34	-2	-0.71	4	1	0.7
COc1ccccc1CN(Cc1cc2cc(C)ccc2[nH]c1=O)Cc1nnnn1Cc1ccco1	99*	-4.4*	0.33	98*	0	0
